# Source: PubChem
# This is a sample that favours compounds with a hit; in the whole collection about 7.8% have one here.
# sEH inh: soluble epoxide hydrolase inhibitors, primary screen, biochemical, human sEH | Bifunctional epoxide hydrolase 2 (Homo sapiens), P34913 | recombinant human sEH enzymatic activity assay | inhibition, % at 2 µM | actives 0.34% (n = 91,000) | AID 707, 2007; in the data active = inhibition above about 80%
# Target sequence (P34913 whole entry, looked up): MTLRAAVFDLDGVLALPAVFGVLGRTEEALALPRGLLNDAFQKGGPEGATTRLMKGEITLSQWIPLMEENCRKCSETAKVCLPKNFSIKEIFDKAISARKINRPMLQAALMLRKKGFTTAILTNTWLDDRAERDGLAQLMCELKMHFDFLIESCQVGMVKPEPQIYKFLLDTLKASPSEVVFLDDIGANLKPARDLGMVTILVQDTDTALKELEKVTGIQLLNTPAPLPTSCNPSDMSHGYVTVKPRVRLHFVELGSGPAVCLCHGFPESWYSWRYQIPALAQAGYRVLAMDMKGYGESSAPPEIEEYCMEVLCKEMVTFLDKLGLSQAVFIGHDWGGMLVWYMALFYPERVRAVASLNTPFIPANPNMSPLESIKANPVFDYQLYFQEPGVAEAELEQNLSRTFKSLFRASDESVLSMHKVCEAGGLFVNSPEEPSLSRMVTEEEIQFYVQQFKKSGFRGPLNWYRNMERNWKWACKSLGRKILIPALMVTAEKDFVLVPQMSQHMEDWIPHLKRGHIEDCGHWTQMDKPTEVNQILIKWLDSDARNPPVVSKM
# Cav3 T inh: Cav3.2 calcium influx blockers – cell-based, Fluo-4 calcium fluorescence, FDSS, MLSMR library, primary screen. Voltage-dependent T-type calcium channel subunit alpha-1H (Homo sapiens), O95180. Cav3.2-expressing cells; stronger effect = lower value. B-score at 10 µM. actives 4% (n = 100,000);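 active = single-dose well whose peak fluorescence ratio is a statistical outlier from its plate by either plate-standardised score or position-corrected B-score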
# sEH activator: soluble epoxide hydrolase activators, primary screen, biochemical, human sEH. actives 0.04% (n = 91,000). purified human sEH enzymatic activity, activator screen. Bifunctional epoxide hydrolase 2 (Homo sapiens), P34913. activation, % at 2 µM; in the data active = activation above about 37%
# PostGolgi ctrl: growth inhibition of yeast control strain, primary screen, counter-screen for post-Golgi transport modulator project; inhibition, % at 10 µM; AID 738, 2007; efflux-deficient yeast background strain, growth absorbance A615, 16 h; actives 5% (n = 98,000)
# PostGolgi yeast: phenotypic screen on post-Golgi transport, primary screen. post-Golgi transport phenotypic cell assay. inhibition, % at 10 µM. actives 0.9% (n = 98,000);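 note: yeast cells grown in 1536-well plates; yeast grown about 18 h at 30C before absorbance read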
# * = called active by the depositor; nt = no result given. Cut-off read from the data, not from the text of the source, unless noted: active = inhibition above about 30%; inactive = the rest.
SMILES,sEH inh,Cav3 T inh,sEH activator,PostGolgi ctrl,PostGolgi yeast
CC(C)(C)[C@@H]1C=C(C(N)=O)O[C@H](OCCCCO)C1,nt,0.96,nt,nt,nt
COc1cccc(/C=N/Nc2nc(Nc3ccccc3)nc(-n3nc(C)cc3C)n2)c1O,-10,nt,8,58*,0
COc1ccc(OCc2nnc3n2N=C(c2ccc(OC)cc2)CS3)cc1,nt,-7.6*,nt,32*,-2
O=C(CCn1c(=S)[nH]c2cc3c(cc2c1=O)OCO3)N1CCN(C2CCCCC2)CC1,9,nt,-8,nt,nt
CCN(CC)c1cc(CS(=O)c2ccccc2)nc(-c2ccccc2)n1 (stereo not given),nt,-1.8,nt,nt,nt
O=C(CN1CCC(C(O)(c2ccccc2)c2ccccc2)CC1)Nc1cc(Cl)ccc1Cl,-11,-0.12,12,37*,8
Cc1cccc(OCCn2c(NC(=O)c3ccco3)nc3ccccc32)c1,-2,-3.6,4,51*,3
O=C(NCC(c1cccnc1)N1CCN(c2ccccc2F)CC1)c1cccc(Cl)c1 (stereo not given),-9,-3.3,11,24,47*
O=C1CC(C(=O)N(c2cccc(F)c2)C(C(=O)NC2CCCC2)c2ccccn2)CS1 (stereo not given),-10,0.73,9,37*,4
C#CC(CO)N(CCN(Cc1ccccc1)C(C#C)CO)Cc1ccccc1 (stereo not given),-1,-6.7*,2,29,9
CCN(CC(=O)NCc1ccccn1)S(=O)(=O)c1ccc(Cl)cc1,nt,1.6,nt,27,4
CCCOC(=O)c1cc(-c2ccc(/C=C3/C(=O)N(C)C(=O)C(C#N)=C3C)o2)ccc1Cl,14,nt,-11,nt,nt
CC1(C)CC(=O)C2=C(C1)NC(SCC(=O)Nc1ccccc1)=C(C#N)C21CCCCC1,-7,0.011,8,3,0
CCCc1nc(SCC(=O)Nc2cc(C)on2)c2ccccc2n1,21,nt,-22,13,-12
COc1ccc(NC(=O)c2ccco2)cc1N,4,-0.61,-6,11,2
COc1ccc(OC)c(C2=NOC(C(=O)Nc3cc(C)nn3-c3ccccc3)C2)c1 (stereo not given),nt,0.36,nt,41*,-3
CC(=O)NCCNC(=O)CCNC(=O)c1ccc(Cl)cc1,-10,0.052,13,2,-7
CCCCC(=O)NC1(C(F)(F)F)C(=O)N(CC(C)C)C2=C1C(=O)CC(C)(C)C2 (stereo not given),7,-0.48,-5,31*,-4
COc1ccc(NC(=O)C(CC(C)C)NC(=O)c2ccccc2C)cn1 (stereo not given),13,0.29,-13,3,-2
O=C(NCc1ccc2c(c1)OCO2)c1ccc(C2SCC(=O)N2Cc2ccco2)cc1 (stereo not given),39,-1.3,-37,5,-2
Cc1csc(SCC(=O)NCc2cccs2)n1,nt,0.41,nt,38*,2
COC(=O)C(Cc1c[nH]c2ccccc12)NC(C)=O (stereo not given),-14,0.35,18,nt,nt
Cc1nc(CS(=O)(=O)c2ccc(Cl)cc2)cc(Sc2ccc(Cl)cc2)n1,2,-5.3*,-1,7,-6
CCc1ccccc1N1C(=O)c2cccc3c(N4CCOCC4)c([N+](=O)[O-])cc(c23)C1=O,5,0.69,-4,11,-6
CCn1c(SCC(=O)Nc2nc(-c3ccccc3)cs2)nnc1-c1ccccc1O,4,nt,-7,42*,3
SMILES,sEH inh,Cav3 T inh,sEH activator,PostGolgi ctrl,PostGolgi yeast
O=C(CSc1ccc(Cl)cc1)N1CCN(c2ncc(C(F)(F)F)cc2Cl)CC1,1,-3.8*,-1,18,0
C=CCN1C=CC(=O)CC1,nt,1.2,nt,nt,nt
O=C(CN1C(=O)CCC1=O)Nc1nc(-c2ccccn2)cs1,2,nt,1,10,3
Cc1cccc(NC(=S)NNC(=S)NCc2ccccc2)c1,-17,-0.82,17,4,-4
O=C(CSc1ncc(C(F)(F)F)cc1Cl)N1CCN(S(=O)(=O)c2ccc(Cl)cc2)CC1,-24,nt,23,16,-9
CCC(C)c1ccc2oc(-c3ccc(NC(=O)Cn4cnc5c(=O)n(C)c(=O)n(C)c54)cc3)nc2c1 (stereo not given),0,-0.76,2,76*,-17
Cc1ccc(CNC(N)=S)cc1,-4,1.1,5,-5,-4
Cc1[nH]c2ccccc2c1SCCNC(=O)c1ccc(Br)o1,19,-4.1*,-19,nt,nt
CN(C)/C=N/c1cnc(C(=O)c2ccc(Cl)cc2)n1C,-2,0.71,2,11,-3
COc1cccc(C(=O)Nc2nnc(-c3cccs3)o2)c1,-6,nt,6,39*,-8
CC/C(C)=C1\SC(N2CCOCC2)=NC1=O,5,1.2,-6,6,-2
O=C(NCCNS(=O)(=O)c1ccccc1Cl)c1cc(OCC(F)(F)F)ccc1OCC(F)(F)F,-5,-0.26,4,6,5
Cc1nc2cc(NC(=O)NCCC3=CCCCC3)ccc2o1,81*,0.025,-81,23,0
O=C(c1ccc(Cl)s1)N1CCc2ccccc21,2,-0.27,2,7,0
O=C(NCc1cccs1)c1cc(S(=O)(=O)N2CCCCC2)ccc1Cl,40,-0.34,-38,nt,nt
CC(=O)Nc1cccc(NC(=O)c2c(-c3c(Cl)cccc3Cl)noc2C)c1,10,0.17,-12,3,0
CCOC(=O)c1c(-c2ccc(C)o2)csc1NC(=O)CSc1nnnn1-c1ccccc1,10,-2.7,-10,7,5
COc1ccc(NS(=O)(=O)c2ccc3c(c2)n(C)c(=O)n3C)cc1,4,-3.8*,-6,-10,18
COc1ccc(C2(C)NC(=O)N(CC(=O)NCCC3=CCCCC3)C2=O)cc1OC (stereo not given),-6,0.022,5,4,0
CC(C)C1O/C(=N/C(=O)Nc2ccc(Cl)c(Cl)c2)NC1=O (stereo not given),0,-5*,-2,92*,98*
COc1ccc(OC)c(C2=Nn3c(nnc3-c3ccco3)SC2)c1,-10,-0.29,10,26,0
S=C(NN=C1C2CC3CC(C2)CC1C3)Nc1ccccc1,6,-0.81,-7,-8,8
COc1ccccc1-c1noc(-c2cccs2)n1,10,-0.95,-7,32*,-2
Cc1ccc(-c2nnc(N3CCN(c4ccccn4)CC3)c3ccccc23)cc1,-1,nt,5,57*,0
CCCCC(=O)Nc1sc2c(c1C(=O)OCC)CCC(C=O)=C2Cl,-14,-0.021,15,24,-4
COc1ccc(C(c2nnnn2C(C)(C)C)N2CCN(c3nc4ccccc4s3)CC2)cc1 (stereo not given),nt,-5.3*,nt,16,0
COc1ccc(-n2c(Cc3cccn3C)nnc2SCC(=O)Nc2cccc(Cl)c2)cc1,5,-13*,-6,10,-3
COc1ccc(OC)c(NC(=O)c2ccccc2OC(C)=O)c1,nt,-0.84,nt,nt,nt
